Results as given in PubChem BioAssay (EPA / NIEHS).
Calls of active or inactive are those of the source. The calls were made as follows: active = hit-call score of the fitted dose curve at least 0.9, where 1 is the maximum; inactive = score below 0.9.

Experiments:
Conditions in all cases: mRNA level, 48 h; actives raise or lower the signal
CYP4A11 (gene 1579) = assay: LTEA_HepaRG_CYP4A11: Life Technologies and Expression Analysis (LTEA) Assay for CYP4A11 using HepaRG (AID 2283486)
In short: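 Readout is CYP4A11 transcript level by qRT-PCR, normalized to three housekeeping genes and fitted bidirectionally against 0.5% DMSO. Human HepaRG cells were treated 48 h, in duplicate, with an 8-point half-log series topping at 100 uM.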

[1] = read-out: Cytochrome P450 3A4 (Homo sapiens) (UniProt P08684); assay: LTEA_HepaRG_CYP3A4: Life Technologies and Expression Analysis (LTEA) Assay for CYP3A4 using HepaRG (AID 2283487)
In short: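 In a human hepatic line (HepaRG), duplicate wells were treated 48 h with up to 100 uM chemical in half-log dilutions. Endpoint: CYP3A4 mRNA induction or loss relative to 0.5% DMSO vehicle, by qRT-PCR.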

[2] = read-out: Pro-epidermal growth factor (Homo sapiens) (UniProt P01133); assay: LTEA_HepaRG_EGF: Life Technologies and Expression Analysis (LTEA) Assay for Epidermal growth factor (EGF) using HepaRG (AID 2283489)
In short: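 EGF transcript measured by Fluidigm TaqMan qRT-PCR with three housekeeping genes for normalization, 48 h after dosing HepaRG cultures in duplicate (top 100 uM, half-log steps, 0.5% DMSO vehicle). Gain or loss relative to DMSO fitted.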

[3] = read-out: Early growth response protein 1 (EGR1) transcription factor, EGR1 (gene 1958); assay: LTEA_HepaRG_EGR1: Life Technologies and Expression Analysis (LTEA) Assay for Early growth response protein 1 (EGR1) transcription factor using HepaRG (AID 2283490)
In short: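 HepaRG, 48 h exposure, 8-pt half-log series from 100 uM, 0.5% DMSO vehicle; EGR1 transcript by TaqMan qRT-PCR (Fluidigm array), housekeeping-normalized; bidirectional fit relative to DMSO baseline.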

[4] = read-out: Ezrin (EZR), EZR (gene 7430); assay: LTEA_HepaRG_EZR: Life Technologies and Expression Analysis (LTEA) Assay for Ezrin (EZR) using HepaRG (AID 2283491)
In short: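 Gain or loss of EZR mRNA is scored relative to 0.5% DMSO in human HepaRG cultures treated 48 h with test chemicals in duplicate, eight half-log concentrations from 100 uM.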

CYP3A5 (gene 1577) = assay: LTEA_HepaRG_CYP3A5: Life Technologies and Expression Analysis (LTEA) Assay for CYP3A5 using HepaRG (AID 2283493)
In short: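 Readout was CYP3A5 mRNA by qRT-PCR. HepaRG cultures were exposed for 48 h in serum-free induction medium to chemicals at up to 100 uM, and responses were fitted in both directions relative to DMSO vehicle.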

[5] = read-out: Fatty Acid-Binding Protein 1 (FABP1), FABP1 (gene 2168); assay: LTEA_HepaRG_FABP1: Life Technologies and Expression Analysis (LTEA) Assay for Fatty Acid-Binding Protein 1 (FABP1) using HepaRG (AID 2283494)
In short: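 qRT-PCR readout of FABP1 transcript (normalized to three housekeeping genes) after 48 h chemical exposure of HepaRG cells; eight concentrations, half-log steps, max 100 uM, 0.5% DMSO vehicle; gain or loss fitted relative to DMSO baseline.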

[6] = read-out: Cytochrome P450 4A22 (Homo sapiens) (UniProt Q5TCH4); assay: LTEA_HepaRG_CYP4A22: Life Technologies and Expression Analysis (LTEA) Assay for Cytochrome P450 4A22 (CYP4A22) using HepaRG (AID 2283495)
In short: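 Gene expression measured by qRT-PCR against three housekeeping genes (ACTB, GAPDH, POLR2A), with gain or loss fitted relative to 0.5% DMSO vehicle. HepaRG cultures received 48 h chemical treatment, top concentration 100 uM, half-log steps, duplicate wells.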

[7] = read-out: Cytochrome P450 7A1 (Homo sapiens) (UniProt P22680); assay: LTEA_HepaRG_CYP7A1: Life Technologies and Expression Analysis (LTEA) Assay for Cytochrome P450 7A1 (CYP7A1) using HepaRG (AID 2283496)
In short: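 Using 0.5% DMSO as vehicle and baseline, chemicals were tested in duplicate over an 8-point range from 100 uM on HepaRG cells for 48 h; qRT-PCR signals were normalised to ACTB, GAPDH and POLR2A.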

[8] = read-out: Glutathione S-Transferase (GSTA2), GSTA2 (gene 2939); assay: LTEA_HepaRG_GSTA2: Life Technologies and Expression Analysis (LTEA) Assay for Glutathione S-Transferase (GSTA2) using HepaRG (AID 2283497)
In short: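 qRT-PCR readout of GSTA2 transcript, normalized to three housekeeping genes, fitted bidirectionally against 0.5% DMSO baseline. Differentiated HepaRG cells received compound for 48 h at 8 concentrations (top 100 uM, half-log steps).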

[9] = read-out: Glutamate-cysteine ligase catalytic (GCLC), GCLC (gene 2729); assay: LTEA_HepaRG_GCLC: Life Technologies and Expression Analysis (LTEA) Assay for Glutamate-cysteine ligase catalytic (GCLC) using HepaRG (AID 2283498)
In short: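 HepaRG, 48 h exposure, 8-pt half-log series from 100 uM, 0.5% DMSO vehicle; TaqMan qRT-PCR for GCLC mRNA, housekeeping-normalized; bidirectional curve fit vs DMSO baseline.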

[10] = read-out: Glutamate-cysteine ligase regulatory (GCLM), GCLM (gene 2730); assay: LTEA_HepaRG_GCLM: Life Technologies and Expression Analysis (LTEA) Assay for Glutamate-cysteine ligase regulatory (GCLM) using HepaRG (AID 2283500)
In short: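 In this multiplexed HepaRG gene-expression assay, GCLM mRNA change after 48 h treatment (8 concentrations, max 100 uM) was scored against DMSO by bidirectional curve fitting.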

[11] = read-out: Glutathione S-transferase M3 (GSTM3), GSTM3 (gene 2947); assay: LTEA_HepaRG_GSTM3: Life Technologies and Expression Analysis (LTEA) Assay for Glutathione S-transferase M3 (GSTM3) using HepaRG (AID 2283501)
In short: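 GSTM3 transcript levels came from Fluidigm TaqMan qRT-PCR normalized to three housekeeping genes, fitted in both directions against DMSO. HepaRG cultures received chemicals for 48 h in serum-free induction medium (0.5% DMSO), 8 half-log concentrations up to 100 uM, duplicate.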

[12] = read-out: Heat shock 70 kDa protein 1 (HSPA1A), gene 3303; assay: LTEA_HepaRG_HSPA1A: Life Technologies and Expression Analysis (LTEA) Assay for Heat shock 70 kDa protein 1 (HSPA1A) using HepaRG (AID 2283502)
In short: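 An oxidative-stress marker readout: HepaRG cells treated 48 h in duplicate with an eight-point series (highest 100 uM) had HSPA1A mRNA quantified by TaqMan qRT-PCR. Activity was fitted in both directions using 0.5% DMSO as baseline.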

[13] = read-out: Hypoxia-inducible factor 1-alpha (Homo sapiens) (UniProt Q16665); assay: LTEA_HepaRG_HIF1A: Life Technologies and Expression Analysis (LTEA) Assay for Hypoxia-inducible factor 1 (HIF1A) Trancription factor using HepaRG (AID 2283503);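 also: HIF1A transcript by TaqMan qRT-PCR normalized to ACTB GAPDH and POLR2A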
In short: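 Gain- or loss-of-signal HIF1A mRNA changes are fitted against a DMSO baseline. HepaRG cultures receive eight concentrations, highest 100 uM, for 48 h in serum-free induction medium with 0.5% DMSO.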

[14] = read-out: 3-Hydroxy-3-Methylglutaryl-CoA Synthase 2 (HMGCS2), HMGCS2 (gene 3158); assay: LTEA_HepaRG_HMGCS2: Life Technologies and Expression Analysis (LTEA) Assay for 3-Hydroxy-3-Methylglutaryl-CoA Synthase 2 (HMGCS2) using HepaRG (AID 2283504)
In short: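 Readout is HMGCS2 transcript by qRT-PCR, housekeeping-normalised (ACTB/GAPDH/POLR2A) and fitted bidirectionally against 0.5% DMSO. Differentiated HepaRG cells received chemicals 48 h, duplicate wells, eight half-log concentrations topping at 100 uM.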

[15] = read-out: DNA damage-inducible transcript 3 (DDIT3), DDIT3 (gene 1649); assay: LTEA_HepaRG_DDIT3: Life Technologies and Expression Analysis (LTEA) Assay for DNA damage-inducible transcript 3 (DDIT3) using HepaRG (AID 2283488)
In short: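 Eight-point concentration-response (100 uM highest, half-log dilutions) in HepaRG, 48 h, duplicate wells. Endpoint: qRT-PCR mRNA, normalized (ACTB, GAPDH, POLR2A), bidirectional fitting with DMSO as baseline.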

HGF (gene 3082) = assay: LTEA_HepaRG_HGF: Life Technologies and Expression Analysis (LTEA) Assay for Hepatocyte Growth Facto (HGF) using HepaRG (AID 2283505)
In short: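 HGF transcript was quantified by TaqMan qRT-PCR against three housekeeping genes after 48 h treatment of HepaRG cells. Exposure ran in duplicate over eight half-log steps topping at 100 uM in 0.5% DMSO vehicle.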

[16] = read-out: Cytochrome P450 3A7 (Homo sapiens) (UniProt P24462); assay: LTEA_HepaRG_CYP3A7: Life Technologies and Expression Analysis (LTEA) Assay for CYP3A7 using HepaRG (AID 2283492)
In short: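 CYP3A7 transcript measured by qRT-PCR (ACTB, GAPDH, POLR2A normalization) after 48 h chemical exposure of HepaRG cells in duplicate. Eight half-log concentrations, maximum 100 uM, 0.5% DMSO vehicle; bidirectional curve fitting against DMSO baseline.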

[17] = read-out: growth arrest and DNA damage 45 (GADD45G), GADD45G (gene 10912); assay: LTEA_HepaRG_GADD45G: Life Technologies and Expression Analysis (LTEA) Assay for growth arrest and DNA damage 45 (GADD45G) using HepaRG (AID 2283499)
In short: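 GADD45G transcript level by qRT-PCR (housekeeping-normalized: ACTB, GAPDH, POLR2A) after 48 h chemical treatment of a single HepaRG lot in serum-free induction medium; eight-point half-log series up to 100 uM in 0.5% DMSO, duplicates, up- or down-regulation scored.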

Measured: AC50

Hypoxia-inducible factor 1-alpha (Homo sapiens), sequence (Q16665 whole entry, looked up): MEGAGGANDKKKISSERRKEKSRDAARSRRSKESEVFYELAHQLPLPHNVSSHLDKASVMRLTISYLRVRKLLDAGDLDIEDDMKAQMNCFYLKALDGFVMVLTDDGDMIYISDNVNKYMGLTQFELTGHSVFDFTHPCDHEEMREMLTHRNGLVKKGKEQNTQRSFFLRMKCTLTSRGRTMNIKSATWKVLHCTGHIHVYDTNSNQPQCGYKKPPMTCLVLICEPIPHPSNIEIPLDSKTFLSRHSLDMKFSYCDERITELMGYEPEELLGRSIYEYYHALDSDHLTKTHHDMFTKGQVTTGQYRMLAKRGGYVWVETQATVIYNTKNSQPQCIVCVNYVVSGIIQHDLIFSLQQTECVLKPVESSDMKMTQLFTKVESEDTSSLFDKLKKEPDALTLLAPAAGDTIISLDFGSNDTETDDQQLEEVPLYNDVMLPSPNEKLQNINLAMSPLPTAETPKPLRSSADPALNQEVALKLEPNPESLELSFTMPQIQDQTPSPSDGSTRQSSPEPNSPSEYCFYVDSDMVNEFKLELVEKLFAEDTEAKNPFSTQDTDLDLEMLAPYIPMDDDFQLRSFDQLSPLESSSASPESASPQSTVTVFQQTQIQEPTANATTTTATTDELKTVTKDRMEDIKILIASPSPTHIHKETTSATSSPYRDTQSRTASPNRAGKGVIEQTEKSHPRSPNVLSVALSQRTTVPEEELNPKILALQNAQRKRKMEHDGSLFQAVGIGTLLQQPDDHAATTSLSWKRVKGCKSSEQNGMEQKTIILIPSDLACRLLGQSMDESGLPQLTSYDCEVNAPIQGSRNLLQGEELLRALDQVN
Cytochrome P450 3A4 (Homo sapiens), sequence (P08684 whole entry, looked up): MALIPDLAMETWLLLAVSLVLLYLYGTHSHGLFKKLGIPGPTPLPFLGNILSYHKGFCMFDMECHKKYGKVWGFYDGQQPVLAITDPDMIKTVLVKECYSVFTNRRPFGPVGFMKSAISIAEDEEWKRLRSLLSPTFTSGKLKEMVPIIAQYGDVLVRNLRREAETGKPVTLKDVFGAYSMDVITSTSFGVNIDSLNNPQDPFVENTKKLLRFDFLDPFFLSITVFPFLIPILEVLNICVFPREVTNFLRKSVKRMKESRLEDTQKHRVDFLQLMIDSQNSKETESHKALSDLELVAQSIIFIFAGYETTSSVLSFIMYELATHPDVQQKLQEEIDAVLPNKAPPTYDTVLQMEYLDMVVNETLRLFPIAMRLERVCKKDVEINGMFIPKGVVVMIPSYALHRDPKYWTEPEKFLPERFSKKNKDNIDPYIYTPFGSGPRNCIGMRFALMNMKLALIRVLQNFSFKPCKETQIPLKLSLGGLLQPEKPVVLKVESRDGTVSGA
Cytochrome P450 3A7 (Homo sapiens), sequence (P24462 whole entry, looked up): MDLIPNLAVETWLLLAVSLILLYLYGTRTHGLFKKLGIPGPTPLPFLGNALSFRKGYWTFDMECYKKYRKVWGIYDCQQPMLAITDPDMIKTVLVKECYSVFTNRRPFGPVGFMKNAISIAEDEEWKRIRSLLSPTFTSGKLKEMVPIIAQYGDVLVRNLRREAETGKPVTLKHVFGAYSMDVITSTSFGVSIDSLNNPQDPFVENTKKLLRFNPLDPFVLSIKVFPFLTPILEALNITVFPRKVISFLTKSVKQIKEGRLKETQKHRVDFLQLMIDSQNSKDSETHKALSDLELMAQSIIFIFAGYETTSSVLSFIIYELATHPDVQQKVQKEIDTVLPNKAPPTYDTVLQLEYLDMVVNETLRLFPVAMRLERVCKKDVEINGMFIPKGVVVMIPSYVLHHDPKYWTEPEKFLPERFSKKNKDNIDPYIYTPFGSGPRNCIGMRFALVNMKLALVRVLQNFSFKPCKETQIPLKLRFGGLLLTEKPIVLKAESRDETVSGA

CC(C)C1(C)N=C(c2nc3ccccc3cc2C(=O)O)NC1=O (stereo not drawn)
active: [1] 18.8 µM
not listed: [15] | HGF (gene 3082) | [16] | [17]
inactive: all other assays above

CCc1nn(C)c(C(=O)NCc2ccc(C(C)(C)C)cc2)c1Cl
inactive: [4] | [13]
active: CYP4A11 (gene 1579) 0.393 µM | [1] 13.3 µM | [15] 0.738 µM | [2] 50 µM | [3] 50 µM | CYP3A5 (gene 1577) 88.9 µM | [5] 5 µM | [6] 0.677 µM | [7] 11.9 µM | [8] 11.9 µM | [9] 50 µM | [10] 12.2 µM | [11] 4.76 µM | [12] 9.92 µM | [14] 8.88 µM | HGF (gene 3082) 78.6 µM

COC(=O)C(C)Oc1ccc(Oc2ccc(Cl)cc2Cl)cc1 (stereo not drawn)
active: CYP4A11 (gene 1579) 12.7 µM | [6] 12.7 µM | [8] 74.4 µM | [14] 17.5 µM
not listed: HGF (gene 3082) | [16] | [17]
inactive: all other assays above

COP(N)(=O)SC (stereo not drawn)
not listed: HGF (gene 3082)
inactive: all other assays above

OC(c1ccc(Cl)cc1)(c1cncnc1)c1ccccc1Cl (stereo not drawn)
active: CYP4A11 (gene 1579) 70.4 µM | [1] 11.4 µM | [15] 71.8 µM | [2] 34.1 µM | [16] 11.9 µM | [5] 80.4 µM | [6] 72.9 µM | [7] 77 µM | [8] 74.8 µM | [9] 50 µM | [17] 68.7 µM | [10] 57.8 µM | [14] 82 µM
inactive: [3] | [4] | CYP3A5 (gene 1577) | [11] | [12] | [13]

CS/C(C)=N/OC(=O)N(C)SN(C)C(=O)O/N=C(\C)SC
active: [7] 9.92 µM
not listed: [16]
inactive: all other assays above
